Assay outcomes: PubChem, Broad Institute
The list is a sample of the results.
aSyn 5UTR act: Activators via SNCA 5'UTR binding, MLPCN. alpha-synuclein 5'UTR reporter, activators screen. actives 7.1% (n = 300,000). activity score, % (tested at 7.5 µM), hits read low. AID 1814, 2009; in the data active = activity score below about -60%
* marks the source's active call; other numbers are inactive results.

SMILES | aSyn 5UTR act
O=C(NCc1cccs1)c1csc2ccccc12 | -62*
Cc1ccc(C(=O)CSc2nnc(C(C)C)n2C)cc1C | -75*
NC(=S)Cc1nc(-c2ccc(Cl)cc2)cs1 | -104*
COC(=O)c1cc(C(=O)Nc2nc3ccccc3[nH]2)cc([N+](=O)[O-])c1 | -162*
COc1ccc(N=C2O/C(=C/c3sc(=S)n(CC4CCCO4)c3O)N=C2C#N)cc1 (stereo not drawn) | -101*
CC(C)(C)c1ccc(OCCn2ccccc2=O)cc1 | -154*
C/C(=N\NC(=S)NCc1ccccc1)c1ccccc1F | -70*
COc1ccc2c(c1)OC/C(=C/c1cccs1)C2=O | -151*
CCN(CC)S(=O)(=O)c1cccc(-c2nc3n(n2)Cc2ccccc2-3)c1 | -86*
COc1ccc(C(=O)Nc2ccc(/C(C)=N/NC(=O)c3ccncc3)cc2)cc1 | -108*
COCCN(CCOC)S(=O)(=O)c1ccc(C(=O)Nc2sc3c(c2C(N)=O)CCCCC3)cc1 | -107*
O=C(Nc1ccc(N2CCOCC2)c2nonc12)C1CCCC1 | -142*
COc1ccc(NC(=O)CSc2ccccc2)c([N+](=O)[O-])c1 | -106*
CC(=O)Nc1cccc(-c2csc(Nc3ccccn3)n2)c1 | -120*
COc1ccc(-n2c(C)cc(/C=C3/SC(=S)N(C)C3=O)c2C)cc1 | -85*
COC(=O)c1ccc(N2OC3(C)C=CC2CC3)cc1 (stereo not drawn) | -88*
COc1ccc(NC(=O)CN(C)C(=O)/C=C/c2ccc(S(=O)(=O)N3CCCCCC3)cc2)cc1 | 59
Cc1[nH]n(-c2ccccc2)c(=O)c1N=Nc1cccc(Cl)c1 | -202*
Brc1ccccc1C1CC(c2ccccc2)=Nc2ccccc2N1 (stereo not drawn) | -203*
C/C(=N\Nc1ccc2nncn2n1)c1ccccn1 | 94
CC(=C/c1ccccc1)/C=N/NC(=O)c1cccs1 | -90*
CC(=O)Nc1ccc(/C=C/c2nc3ccccc3o2)cc1 | -128*
CCc1ccc(NC(=O)Nc2cccs2)cc1 | -169*
CCOC(=O)C1=C(COC(=O)/C=C/c2ccccc2Cl)NC(=O)NC1C (stereo not drawn) | -70*
CC(C)CC(=O)Nc1ccc(C(=O)Nc2cccc(O)c2)cc1 | -151*
SMILES | aSyn 5UTR act
COc1cc(/C=C2/SC(=S)N(Cc3ccccc3)C2=O)ccc1O | -67*
N#C/C(=C\c1ccc(OCC(N)=O)cc1)c1ccccc1 | -154*
CCOC(=O)c1nn(-c2ccc(C)c(C)c2)c(=O)c2c(N)scc12 | 46
COc1ccc(S(=O)(=O)n2ccc(-c3cnc(-c4ccccc4)s3)n2)cc1 | -140*
COc1ccc(NC2=Nc3ccccc3CC2)cc1 | -137*
O=C(c1cc(-c2ccc3c(c2)OCO3)on1)N1CCCCC1 | 61
O=C(NCc1cccnc1)c1c[nH]c2cc3c(cc2c1=O)OCCO3 | -123*
Cc1ccccc1NC(=S)Nc1ccc2cn[nH]c2c1 | -104*
COc1ccc(OCc2cc(C(=O)N3CCOCC3)no2)c(Cl)c1 | -82*
Cc1cc(N)n2ncc(-c3ccc(F)cc3)c2n1 | -104*
CC(=O)Nc1ncc(N=Nc2cccc(C(F)(F)F)c2)s1 | -79*
C/C(=N\NC(=O)c1cccc(F)c1)c1cccc(NC(=O)c2ccc(F)cc2)c1 | -72*
O=C(COc1ccccc1)Nc1cccc(-c2nc3ccccc3[nH]2)c1 | -63*
COc1ccc(N=Nc2ccc(N)nc2N)cc1 | -68*
COc1ccc(NC(=S)Nc2cc(C)ccn2)c(OC)c1 | -243*
Cc1ccc(S(=O)(=O)/N=C2/C=C(C3C(=O)CC(C)(C)CC3=O)C(=O)c3ccccc32)cc1 | -180*
CCOC(=O)c1ccc(N=NN(C)C)cc1 | -156*
O=C(CCCN1C(=O)/C(=C/c2ccccc2Cl)SC1=S)NNC(=O)c1ccccc1 | 62
COc1ccccc1NC(=O)Nc1ccc(-n2ccc(C(F)(F)F)n2)cc1 | -212*
CCN(CC)CCn1c(=O)n(-c2ccc(Cl)cc2)c(=O)c2c3c(sc21)CN(C)CC3 | -66*
COc1cc(/C=N/NC(=O)CC2(C)OCCCO2)ccc1OCc1ccc(Cl)cc1Cl | -70*
CSc1ccccc1NC(=O)COc1ccccc1C | -107*
Cc1cc2c(NCCc3ccccc3)ncnc2s1 | -64*
CCOC(=O)c1ccc2c(c1)NCc1cccc(OC)c1O2 | -129*
Cc1cc2nc(-c3ccc(SCC(=O)Nc4ccc(S(=O)(=O)NC5CC5)cc4)nc3)[nH]c2cc1C | -116*
SMILES | aSyn 5UTR act
O=C(N/N=C/C=C/c1ccc([N+](=O)[O-])cc1)c1cccs1 | -77*
O=C(NC1CCCCC1)c1cc2nc3c(c(C(F)(F)F)n2n1)CCCC3 | -136*
Cc1nn(-c2ccccc2)c(Cl)c1/C=N\NC(=O)c1cnccn1 | -106*
N#Cc1cc2c(N)c(C(=O)Nc3ccccc3)sc2nc1N | -124*
CCC(C)(C)C1CCC(=NNc2nc3ccccc3[nH]2)CC1 (stereo not drawn) | -69*
CCCc1nnc(NC(=O)c2ccc([N+](=O)[O-])cc2)s1 | -67*
COc1ccc(C(=O)c2c(C(F)(F)F)oc3c2C(=O)c2ccccc2C3=O)cc1OC | 111
Cc1ccc(Nc2c([N+](=O)[O-])ccc3c2=NC2(CCCCC2)N=3)cc1 | -68*
O=C(/C=C/Sc1ccc(C(F)(F)F)cn1)c1ccccc1 | -72*
Cc1cc(Nc2ccc(C)c(Cl)c2)nc(N2CCOCC2)n1 | -70*
Cc1[nH]n(-c2ccccc2)c(=O)c1N=Nc1c(O)cc(S(=O)(=O)N(C)C)c2ccccc12 | 71
CCOc1cc(/C=C2/SC(=S)N(C)C2=O)ccc1Oc1ccc([N+](=O)[O-])cc1[N+](=O)[O-] | -62*
